The values below come from PubChem BioAssay (Tox21).

The structures appear in SMILES notation. Values without a mark were called inactive. Records with an inconclusive call do not appear. The source made the active and inactive calls. Unless noted, the call rests on the fitted dose curve; in most records, active means well fitted curve in the direction sought with a large enough effect in the repeat runs; inconclusive means weak or mixed curves; inactive means no such curve, though single readings can be large; an effect the other way counts as inactive or inconclusive.

Experiment [1] concerns the target Thyrotropin receptor (Homo sapiens) (UniProt P16473). Briefly: qHTS assay to identify small molecule agonists of the thyroid stimulating hormone receptor (TSHR) signaling pathway (AID 1224843; calls by dose curve; further: nearly all actives have a fitted effect of over 45% in size). Put shortly:
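Compounds are titrated over 15 concentrations, in triplicate, onto TSHR-HEK293 cells seeded at 800/well. Plates sit 30 min at room temperature before cAMP-d2 and anti-cAMP cryptate are added; signal is read after a further hour.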
In general terms: Quantitative high-throughput screening tests each substance at several concentrations.

A short description of experiment [2]: qHTS assay to identify small molecule agonists of the hypoxia (HIF-1) signaling pathway - cell viability counter screen (AID 1224844; calls by dose curve; further: nearly all actives have a fitted effect of over 50% in size; further: potency means the concentration at half of the fitted maximal effect). Put shortly:
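Cytotoxicity was measured in parallel with the HRE-driven beta-lactamase readout: after 17 hrs of compound exposure at 37C, HRE-bla ME-180 cells received CellTiter-Glo and luminescence was recorded 30 min later.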

The nature of experiment [3]: qHTS assay to identify small molecule agonists of the hypoxia (HIF-1) signaling pathway (AID 1224846; active means well fitted activation curve with a large enough effect in the signal ratio in the repeat runs, not every such curve was filed as active; the % refers to the signal ratio). Put shortly:
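Compounds from the Tox21 10K library, dissolved in DMSO, are tested for induction of a hypoxia response element–controlled beta-lactamase reporter in ME-180 cells. Exposure lasts 17 hrs at 37C after a 5 hr settling period, followed by CCF4-AM FRET substrate.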

A short description of experiment [4]: qHTS assay to identify small molecule agonists of H2AX - cell viability counter screen (AID 1224847; calls by dose curve; further: top concentration of the series differs between compounds; nearly all actives have a fitted effect of over 30% in size). Put shortly: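 Read-out: CellTiter-Glo luminescence, 30 min RT. Cells: wild-type CHO-K1, 1000/well, 10% FBS, plated overnight at 37C. Treatment: 15 concentrations, 3 hr, 37C, 0.76% DMSO.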
A short description of experiment [5]: qHTS assay to identify small molecule antagonists of the estrogen related receptor (ERR) signaling pathway from Tox21 library (AID 1224848). Further: nearly all actives have a fitted effect of over 50% in size. The gist of the method:
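First, 2,000 ERR cells per well were plated and held 6 h at 37 C/5% CO2. Next, compounds in DMSO were pinned in and left 18 h at 37 C. Finally, ONE-Glo was added and luminescence read after 30 min at room temperature.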

Experiment [6] is described as follows: qHTS assay to identify small molecule agonists of the estrogen related receptor (ERR) signaling pathway from Tox21 library (AID 1224849; calls by dose curve; further: nearly all actives have a fitted effect of over 15% in size). The conditions noted are these: ERR reporter cell line, ONE-Glo luciferase, 18 h; at 92.4 µM (top of the series) unless noted. Put shortly: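 Cells carrying the ERR reporter were plated and allowed to settle for 6 h, exposed to library compounds for 18 h at 37 C, then lysed with ONE-Glo and luminescence measured.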

Experiment [7] in a line: qHTS RealTime-Glo MT Cell Viability Assay in HepG2 cells - 24 hour (AID 1224867). Further: nearly all actives have a fitted effect of over 50% in size. Put shortly:
(§1)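 Cells + NanoLuc/prosubstrate dispensed (600 cells/well) → 5 h at 37 C/5% CO2 → compounds in DMSO transferred → 40 h incubation at 37 C, luminescence read at 0, 8, 16, 24, 32, 40 h.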

Experiment [8] in a line: qHTS RealTime-Glo MT Cell Viability Assay in HEK293 cells - 32 hour (AID 1224868). Further: nearly all actives have a fitted effect of over 50% in size. Further: potency means the concentration at half of the fitted maximal effect. The gist of the method: (§2)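 Tox21 10K qHTS, HEK293, 600 cells/well, RealTime-Glo reagent co-dispensed with cells; 5 h preincubation, compound by pintool, 37 C, luminescence at 0–40 h.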
The nature of experiment [9]: A CellTox Green Cytotoxicity Assay to monitor cytotoxicity in HEK293 cells - 0 hour (AID 1224869). Further: nearly all actives have a fitted effect of over 50% in size. The gist of the method:
(§3)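 Cells (HEK293, 600/well) and dye reagent are dispensed together. After 5 h at 37 C, 23 nL compound is pinned in. Plates stay at 37 C for 40 h with fluorescence read at 0h, 8h, 16h, 24h, 32h and 40h.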

Experiment [10] can be described thus: qHTS RealTime-Glo MT Cell Viability Assay in HepG2 cells - 40 hour (AID 1224870). Further: nearly all actives have a fitted effect of over 50% in size. Put shortly:
(§4)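 HepG2 cells mixed with RealTime-Glo MT reagents (NanoLuc plus cell-permeant prosubstrate) were seeded at 600 cells/well, incubated 5 h at 37 C/5% CO2, then pinned with compounds in DMSO; nonlytic luminescence tracked viability during 40 h treatment.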

Experiment [11] is described as follows: qHTS RealTime-Glo MT Cell Viability Assay in HEK293 cells - 16 hour (AID 1224872). Further: nearly all actives have a fitted effect of over 50% in size. Further: potency means the concentration at half of the fitted maximal effect. Put shortly: as §2
Experiment [12] in a line: qHTS RealTime-Glo MT Cell Viability Assay in HepG2 cells - 8 hour (AID 1224873). Further: nearly all actives have a fitted effect of over 55% in size. The gist of the method:
as §4

Experiment [13] in a line: qHTS RealTime-Glo MT Cell Viability Assay in HEK293 cells - 40 hour (AID 1224874). Further: nearly all actives have a fitted effect of over 50% in size. Further: potency means the concentration at half of the fitted maximal effect. Particulars: RealTime-Glo luminescence; max response: stronger effect = lower value. Put shortly: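 Real-time viability in HEK293: signal arises when living cells convert a prosubstrate for NanoLuc in the medium, so luminescence tracks viable cell number. Compound (23 nL, DMSO) added 5 h post-seeding; kinetic reads at 0–40 h, 37 C.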

Experiment [14] can be described thus: A CellTox Green Cytotoxicity Assay to monitor cytotoxicity in HEK293 cells - 24 hour (AID 1224875). Further: nearly all actives have a fitted effect of over 45% in size. Further: potency means the concentration at half of the fitted maximal effect. Put shortly: as §3
The nature of experiment [15]: A CellTox Green Cytotoxicity Assay to monitor cytotoxicity in HepG2 cells - 16 hour (AID 1224876). Further: nearly all actives have a fitted effect of over 45% in size. Further: potency means the concentration at half of the fitted maximal effect. Put shortly:
(§5)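 Cells and non-lytic dye reagent are dispensed together (600 HepG2 cells/well) and incubated 5 h before DMSO compound transfer. Kinetic fluorescence is then recorded in the same wells during 40 h at 37 C.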

A short description of experiment [16]: qHTS RealTime-Glo MT Cell Viability Assay in HepG2 cells - 32 hour (AID 1224877). Further: nearly all actives have a fitted effect of over 55% in size. Further: potency means the concentration at half of the fitted maximal effect. The gist of the method:
as §1

Experiment [17] can be described thus: A CellTox Green Cytotoxicity Assay to monitor cytotoxicity in HepG2 cells - 24 hour (AID 1224878). Further: nearly all actives have a fitted effect of over 45% in size. Further: potency means the concentration at half of the fitted maximal effect. Put shortly:
as §5

The nature of experiment [18]: A CellTox Green Cytotoxicity Assay to monitor cytotoxicity in HepG2 cells - 40 hour (AID 1224879). Further: nearly all actives have a fitted effect of over 40% in size. Further: potency means the concentration at half of the fitted maximal effect. Put shortly: as §5
Experiment [19] in a line: A CellTox Green Cytotoxicity Assay to monitor cytotoxicity in HEK293 cells - 40 hour (AID 1224871). Further: nearly all actives have a fitted effect of over 45% in size. Further: potency means the concentration at half of the fitted maximal effect. The gist of the method: as §3
Experiment [20] is described as follows: qHTS assay to identify small molecule agonists of H2AX (AID 1224845; active means well fitted activation curve with a large enough effect in the signal ratio in the repeat runs, not every such curve was filed as active; the % refers to the signal ratio). Put shortly: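 Wild-type CHO-K1 cells plated overnight, then exposed 3 hr at 37C to compounds at 15 concentrations (0.76% DMSO). Lysed, then HTRF anti-pH2AX(S139)-cryptate/anti-H2AX-d2 detection after 24 hr at room temperature; emissions 665 and 620 nm.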
On the % scale 0 is the no-effect control and ±100 the full control effect.

Sequence of Thyrotropin receptor (Homo sapiens) (P16473 whole entry, looked up): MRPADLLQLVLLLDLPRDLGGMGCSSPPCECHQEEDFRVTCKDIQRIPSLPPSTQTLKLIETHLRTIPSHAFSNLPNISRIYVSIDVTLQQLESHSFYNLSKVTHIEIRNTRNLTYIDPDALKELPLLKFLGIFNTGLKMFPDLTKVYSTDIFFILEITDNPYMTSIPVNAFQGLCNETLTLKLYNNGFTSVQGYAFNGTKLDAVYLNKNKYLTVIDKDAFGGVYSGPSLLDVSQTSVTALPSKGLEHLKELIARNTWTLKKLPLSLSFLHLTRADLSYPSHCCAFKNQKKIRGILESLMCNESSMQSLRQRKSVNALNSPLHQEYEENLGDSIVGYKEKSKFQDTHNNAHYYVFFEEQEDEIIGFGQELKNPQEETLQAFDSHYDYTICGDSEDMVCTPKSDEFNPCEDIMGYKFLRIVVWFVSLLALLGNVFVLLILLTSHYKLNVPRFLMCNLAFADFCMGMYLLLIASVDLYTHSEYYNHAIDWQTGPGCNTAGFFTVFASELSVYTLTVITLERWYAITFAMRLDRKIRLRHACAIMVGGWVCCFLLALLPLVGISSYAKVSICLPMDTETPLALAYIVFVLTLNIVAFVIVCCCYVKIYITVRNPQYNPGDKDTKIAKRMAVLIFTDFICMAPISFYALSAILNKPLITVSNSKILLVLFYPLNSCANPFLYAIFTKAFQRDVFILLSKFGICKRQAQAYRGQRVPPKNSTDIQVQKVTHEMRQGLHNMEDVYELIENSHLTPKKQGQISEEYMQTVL

Regarding `C=Cc1ccc(OC(C)=O)cc1`, the Potency result in [1], in experiment [2], in experiment [4], in experiment [5], in experiment [7] and in [8] was “inactive” each time. In addition, the Potency result in experiment [9], in experiment [10], in [11], in experiment [12], in experiment [14] and in [15] was “inactive” each time. Further, the Potency result in experiment [16], in [17] and in experiment [18] was “inactive” in each case. Besides, in [3], the result was inactive. Also, the activity change, positive = activation in experiment [6] is 12.7%. Further, the max response in experiment [13] was 18.3%.
Regarding `CSCC[C@H](NC(=O)[C@H](Cc1c[nH]c2ccccc12)NC(=O)CCNC(=O)OC(C)(C)C)C(=O)N[C@@H](CC(=O)O)C(=O)N[C@@H](Cc1ccccc1)C(N)=O`, the Potency entry in experiment [1], in experiment [2], in experiment [4], in experiment [7], in experiment [8] and in experiment [9] was “inactive” in each case. In addition, the Potency result in experiment [10], in experiment [19], in [11], in [12], in experiment [14] and in experiment [15] was “inactive” each time. For the same compound, the Potency result in experiment [16], in experiment [17] and in experiment [18] was “inactive” each time. The result in [3] was inactive. Moreover, the max response in experiment [13] was 3.31%.
With `Cc1cc(CCCOc2c(C)cc(-c3noc(C(F)(F)F)n3)cc2C)on1`, the Potency result in experiment [1], in [2], in experiment [20], in experiment [9], in [10] and in experiment [19] was “inactive” throughout. For the same compound, the Potency entry in [12], in [14], in experiment [15], in experiment [16], in experiment [17] and in experiment [18] was “inactive” throughout.
On to `Oc1ccc2c(c1)Cc1ccccc1-2`, for which the Potency entry in experiment [1], in [20], in experiment [5], in experiment [7], in [9] and in [10] was “inactive” each time. In addition, the Potency entry in experiment [12], in experiment [14] and in [16] was “inactive” each time. Moreover, the result in experiment [3] was inactive. Besides, the Potency in [8] is 19.5 µM (active); in experiment [11], 21.9 µM (active); in experiment [13] it was 19.5 µM (active).
As to `CCCCCCC(O)CCCCCCCCCCC(=O)OC` (configuration not stated), the Potency entry in experiment [1], in experiment [20], in experiment [4], in experiment [7], in experiment [8] and in experiment [9] was “inactive” throughout. Besides, the Potency result in experiment [10], in [19], in experiment [11], in experiment [12], in [14] and in experiment [15] was “inactive” in each case. In addition, the Potency entry in experiment [16], in [17] and in [18] was “inactive” in each case. In addition, in experiment [3], the compound was called inactive. In addition, in experiment [13], the max response was -16.2%.
Turning to `CC1CCC(C(C)CS)CC1S` (configuration not stated), the Potency entry in experiment [1], in experiment [4], in [5], in experiment [7], in experiment [8] and in experiment [9] was “inactive” each time. Further, the Potency result in [10], in experiment [11], in [12], in experiment [15], in [16] and in experiment [17] was “inactive” throughout. In addition, the Potency entry in experiment [18] was “inactive”. Besides, the figures for the Potency in experiment [2], in experiment [19] and in [14] were 54.9 µM (active), 49 µM (active) and 43.6 µM (active), respectively. For the same compound, the max response in experiment [13] is 10.8%.
Regarding `Cc1ccc(N(CCO)CCO)cc1`, the Potency entry in experiment [1], in experiment [20], in [7], in experiment [8], in [9] and in [10] was “inactive” throughout. Further, the Potency result in experiment [19], in [11], in [12], in experiment [14], in experiment [15] and in experiment [16] was “inactive” each time. Further, the Potency result in [17] and in [18] was “inactive” throughout. The call in [3] was inactive. Also, in experiment [13], the max response is 0.166%.
`CN1CCCN(C(c2ccccc2)c2ccc(Cl)cc2)CC1` (configuration not stated): the Potency result in experiment [1], in experiment [9], in experiment [11] and in [12] was “inactive” in each case. Moreover, the Potency in experiment [2] is 21.3 µM (active); in experiment [19] it was 26.8 µM (active); in [14], 23.9 µM (active); in experiment [15], 23.9 µM (active); in [16], 23.9 µM (active); in [17] it was 23.9 µM (active). Besides, the Potency in [18] was 21.3 µM (active). For the same compound, the activity change, positive = activation in experiment [6] is -29.3% [at 42.5 µM].
